Records with an inconclusive call do not appear. Entries that show only a call come without a potency. Active and inactive are the calls of the source. The call rests on the fitted dose curve; in most records, active means well fitted inhibition curve with a large enough effect in the polarisation, with a control signal flat (not every such curve was filed as active); inconclusive means small, poorly fitted or top-dose-only effect, or effect the other way, or a change in a side signal; inactive means no such curve, though single readings can be large or run the other way; the % refers to the polarisation.

35 compounds from PubChem BioAssay AID2782 (National Center for Advancing Translational Sciences (NCATS), 2010) can be followed below.
Potency means the concentration at half of the fitted maximal effect.

The nature of the assay: Confirmation of Inhibitors Targeting the Menin-MLL Interaction in MLL Related Leukemias: Competition With Texas Red Labeled MLL-derived Mutant Peptide. The conditions noted are these: fluorescence polarization, Texas Red MLL peptide displacement; series mostly up to 94.6 µM. A digest of the protocol:
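FP competition using menin at 200 nM with Texas Red-labeled mutant MLL peptide (50 nM) plus fluorescein MLL-w.t. peptide (25 nM) in 50 mM Tris-HCl pH 7.5, 50 mM NaCl, 1 mM DTT, 0.05% BSA; compound added, 1 hr ambient; polarization read per label.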
A general note: Fluorescence polarisation rises when a labelled molecule tumbles more slowly, as on binding a larger partner.
In the case of `Cc1ccc(NC(=O)C(C)N2C(=O)c3ccccc3C2=O)c(C)c1` (stereo not given), the Potency result is “inactive”. Take `CCC[n+]1c2ccccc2cc2ccccc21`: the Potency was 31.7 µM (active). With `O=C(CC(=O)c1ccccc1)Nc1cc(C(F)(F)F)ccc1Cl`, the Potency result was “inactive”. On to `CCOC(=O)c1cnc2ccc(OC)cc2c1Nc1ccc(N2CCN(C)CC2)cc1`, for which the Potency is 141 µM (active). As for `COc1ccccc1CNCC(=O)Nc1ccc(C#N)cc1`, the Potency result was “inactive”.

Regarding `Cc1ccc(C)n1-c1ccc(N(C)C)cc1`, the Potency result was “inactive”. Regarding `CCCN(CCC)CCCNC(=O)c1cc2c(=O)[nH]c3ccccc3c2s1`, the Potency entry was “inactive”. For `CCn1cnc2c1c(=O)n(CC(=O)O)c(=O)n2Cc1ccccc1`, the Potency result is “inactive”. As for `CCCCn1c(SCC(=O)NCc2ccc(OC)c(C(=O)O)c2)nc2cc(S(N)(=O)=O)ccc21`, the Potency result was “inactive”. In the case of `CCOc1cc(C(c2c(C)[nH][nH]c2=O)c2c(C)[nH][nH]c2=O)cc(Br)c1OC`, the Potency result was “inactive”.

Take `C/C(=N\NC(=O)c1nnn(-c2nonc2N)c1C)c1ccc(-c2ccccc2)cc1`: the Potency result was “inactive”. Turning to `O=C(CN1C(=O)/C(=C/c2cccc(Br)c2)SC1=S)NC1=NCCS1`, the Potency is 17.8 µM (active). Under `c1cc(CN2CCCNCCNCCCNCC2)ccc1CN1CCCNCCNCCCNCC1` stands 22.4 µM (active); under `CN(C)CCc1c[nH]c2ccc(CC3COC(=O)N3)cc12` (stereo not given), “inactive”; under `CN1CCN(CC(=O)c2ccccc2F)CC1`, “inactive”. With `COCC(=O)Nc1cccc2ccccc12`, the Potency result was “inactive”. Turning to `Cc1nc(N2CCN(C)CC2)c2c3c(sc2n1)CCCC3`, the Potency was 126 µM (active). The figure for `NS(=O)(=O)c1ccc(NC(=O)c2ccc(S(=O)(=O)N3CCc4ccccc43)cc2)cc1` is 20 µM (active). The figure for `O=C(/C=C/c1ccccc1)Nc1nnc(SCC(=O)c2ccc3ccccc3c2)s1` is 17.8 µM (active). For `N=c1oc2ccccc2cc1-c1nc(-c2ccc(Cl)cc2)cs1`, the Potency entry was “inactive”. Consider `COCCNC(=O)C(OC(=O)c1nsc(Cl)c1Cl)C(C)C` (stereo not given), for which the Potency result is “inactive”. Consider `Cc1ccc(C2=NN(C(=O)c3ccccc3F)C(c3ccccc3F)C2)cc1` (stereo not given), for which the Potency entry was “inactive”.

With `COC(=O)c1cc(CNC(=O)CCCSc2ccccc2)ccc1OC`, the Potency result is “inactive”. With `COc1ccccc1CC(=O)Nc1ccc(-c2noc(COc3ccc(Br)cc3)n2)cc1`, the Potency was 71 µM (active). With `NC(=NCCCCCCN=C(N)/N=C(\N)Nc1ccc(Cl)cc1)/N=C(\N)Nc1ccc(Cl)cc1`, the Potency is 70.8 µM (active). Turning to `CCOc1ccccc1N(CC(=O)Nc1ccccc1C(=O)N1CCCC1)S(C)(=O)=O`, the Potency entry is “inactive”.

As for `COc1ccc(Cn2nnnc2C(c2ccc3ncccc3c2)N2CCN(C3CCCCC3)CC2)cc1` (stereo not given), the Potency is 89.1 µM (active). `O=[N+]([O-])c1ccc(S(=O)(=O)c2ccccc2)nc1`: the Potency entry is “inactive”. The entry for `CCc1nnc(NC(=O)C2(C)COC(c3ccc(OC)cc3)OC2)s1` (stereo not given) is “inactive”; for `COc1ccccc1/C=N/n1c(N)c(S(=O)(=O)c2cccs2)c2nc3ccccc3nc21` it is “inactive”; for `Cn1ncc2c(N3CCCCC3)nc(NCCCO)nc21` it is “inactive”.

`O=C(C1=C(O)C(=O)N(CCN2CCOCC2)C1c1cccc(Br)c1)c1cccs1` (stereo not given): the Potency entry was “inactive”. Under `COc1ccccc1C(=O)Nc1ccccc1SC(=O)c1ccccc1OC` stands “inactive”. The entry for `COc1cccc(OC)c1NC(=O)CN1CCN(C)CC1` is “inactive”; for `CN(C)CCCOc1ccc2c(c1)Sc1ccccc1CC2=O` it is 141 µM (active).
